The list is not random: actives were taken first. Their share in the collection is about 5.7%.
VP16 counter: VP16 counterscreen qHTS for inhibitors of ROR gamma transcriptional activity | Drosophila S2 Gal4-VP16 UAS-luciferase, luminescence, 20 h | Potency, µM (highest dose often 53.6 µM), for the others: top-dose activity, negative = inhibition, usual class: inhibitors | 3.5% of 310,000 active;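 also: Gal4-VP16 expression switched on by copper sulfate through the metallothionein promoter; nearly all actives have a fitted effect of over 50% in size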
RORg inh: qHTS for inhibitors of ROR gamma transcriptional activity. Nuclear receptor ROR-gamma (Mus musculus), P51450. Drosophila S2 Gal4-RORgamma UAS-luciferase reporter, 20 h. Potency, µM (doses to about 53.6 µM), without a hit: at the top dose activity change, negative = inhibition, hits mostly inhibitors. 5.4% of 310,000 active. AID 2551, 2010; also: nearly all actives have a fitted effect of over 60% in size
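Stable Schneider cell line, Gal4 DNA-binding domain fused to ROR gamma, UAS-luciferase. Cmpd 1 hr RT → CuSO4 700 uM final → 20 hr RT → luciferase reagent 10 min → luminescence.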
NPSR antag: qHTS Assay for Antagonists of the Neuropeptide S Receptor: cAMP Signal Transduction. Potency, µM (top dose mostly 38.3 µM), for the others: at the top dose activity change, negative = inhibition, hits mostly inhibitors. CHO-NPSR cells, cAMP TR-FRET, antagonist mode. 1% of 220,000 active. Q6W5P4; also: nearly all actives have a fitted effect of over 50% in size
B2AR arrestin: qHTS assay of beta-arrestin-biased ligands of beta2-adrenergic receptor; Beta-2 adrenergic receptor (Homo sapiens), P07550; beta-arrestin recruitment to beta2AR, cell-based reporter; Potency, µM (titrated, usually from 46.1 µM), inactives show at the top dose activation, hits mostly activators; 0.02% of 330,000 active; AID 492947, 2010;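 also: 0% = DMSO controls and full agonism = EC100 isoproterenol or metaproterenol; nearly all actives have a fitted effect of over 65% in size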
Target sequence (P07550 whole entry, looked up): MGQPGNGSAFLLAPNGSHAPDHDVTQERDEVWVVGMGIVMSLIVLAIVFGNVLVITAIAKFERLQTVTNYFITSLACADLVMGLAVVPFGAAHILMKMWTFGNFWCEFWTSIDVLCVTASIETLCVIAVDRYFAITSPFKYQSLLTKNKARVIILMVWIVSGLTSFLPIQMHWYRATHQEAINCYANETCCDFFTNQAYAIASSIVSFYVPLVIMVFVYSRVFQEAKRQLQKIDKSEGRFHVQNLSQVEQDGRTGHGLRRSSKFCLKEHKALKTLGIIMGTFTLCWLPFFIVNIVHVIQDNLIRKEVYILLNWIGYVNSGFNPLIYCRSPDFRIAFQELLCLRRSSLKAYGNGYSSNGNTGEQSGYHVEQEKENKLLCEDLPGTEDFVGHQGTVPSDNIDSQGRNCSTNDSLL
Active calls of the source: *; ? = inconclusive; · = no result given; [ ] = remark or other dose. Calls follow the shape of the dose curve; as a rule, active = well fitted curve in the direction sought with a large enough effect; inconclusive = small, poorly fitted or top-dose-only effect, or another doubt; inactive = no such curve, though single readings can be large; an effect the other way counts as inactive or inconclusive. Unless noted, % is scaled to controls: 0 for no effect and ±100 for the full control effect; potency is read from the fitted curve at half-maximal effect.

SMILES | VP16 counter | RORg inh | NPSR antag | B2AR arrestin
CCCCn1c(N)c(N(CCOC)C(=O)C2CCN(S(=O)(=O)c3ccc(Cl)cc3)CC2)c(=O)[nH]c1=O | -13% | -5% | · | 0%
Cc1cc(C(=O)CSc2nc(N)cc(=O)[nH]2)c(C)n1-c1ccc(OC(F)F)cc1 | 10µM* | -38% | -19% | 0%
CCOC(=O)COc1ccc(/C=C/[N+](=O)[O-])c(OCC(=O)OCC)c1 | ? | ? | ? | 0%
CCOC(=O)c1ccc(CC(=O)c2ccc(O)cc2O)o1 | 14% | 18% | -14%[46.1 µM] | 0%
COc1ccc(-c2coc3ccc(OC4OC(COC(C)=O)C(OC(C)=O)C(OC(C)=O)C4OC(C)=O)c(OC(C)=O)c3c2=O)cc1 (stereo not given) | -4% | 12% | · | ·
CCS(=O)(=O)N1Cc2ccccc2CC1C(=O)Nc1nnc(SCc2c(Cl)cccc2Cl)s1 (stereo not given) | 6.3µM* | 5µM* | -17% | 4%
CC(C)C(=O)N1CCN(c2ccccc2NC(=S)NC(=O)c2cccs2)CC1 | ? | 14µM* | -41% | -1%
Cc1c(Cl)cccc1NC(=S)NCc1ccc(F)cc1 | 5µM* | 2.2µM* | · | 0%
Cc1ccc(/C=C/C(=O)NC(=S)Nc2ccccc2C(=O)NC2CCCCC2)cc1 | -20% | ? | 4%[46.1 µM] | -1%
COc1ccc(-c2nc3cc(C)ccn3c2NCc2ccc3c(c2)OCO3)cc1 | ? | 7.1µM* | ? | 0%
Cn1cccc1C(=O)N1CCC2(CCN(C(=O)Nc3cccc(F)c3)CC2)CC1 | 16% | 33% | · | ·
O=C(c1ccc(S(=O)(=O)N2CCCC2)cc1)N1CCCCC1 | · | · | · | 0%
Cc1nc2c(ccc3nc(NC(=O)C(c4ccccc4)c4ccccc4)sc32)s1 | 5µM* | ? | -31% | 0%
C[C@@H](O)CNC(C)(C)CC(=O)N[C@@H]1CCc2ccccc2N(Cc2ccc(-c3ccccc3-c3nn[nH]n3)cc2)C1=O | 1% | -2% | · | ·
O=C(Nc1cccc2ccccc12)c1ccc([N+](=O)[O-])o1 | 13µM* | ? | · | 0%
O=C(OCC(=O)N1CCN(C(=O)c2ccco2)CC1)c1cc(-c2ccc(Cl)c(Cl)c2Cl)nc2ccccc12 | ? | -30% | 10µM* | 0%
COCCn1c(=O)c(-c2cccc(C#N)c2)nc2cnc(OCc3ccccc3)nc21 | -3% | 28% | · | ·
Cc1ccc(NC(=S)N=Nc2c(O)n(C)c3ccc(S(=O)(=O)N4CCOCC4)cc23)cc1C | 3.2µM* | 0.71µM* | -8% | 0%
CCn1cc(CN2CCC(n3nccc3NC(=O)CCc3ccccc3)CC2)cn1 | -22% | -2% | · | 0%
CC(=O)NC(C)c1cc(Cl)c2cccnc2c1O (stereo not given) | · | · | · | 8%
c1ccc(-c2csc3ncnc(NCC4COc5ccccc5O4)c23)cc1 (stereo not given) | 0.89µM* | 7.1µM* | -30% | -2%
COc1ccc(NC(=S)NNC(=O)CNc2ccc(Cl)cc2)cc1 | 7.9µM* | 5.6µM* | -15% | 0%
S=C(NCc1ccccc1)Nc1cccc(Cl)c1 | 13µM* | 5.6µM* | -19% | -1%
Cc1cc(-n2c(C)cc(C(=O)CSc3nc(N)cc(=O)[nH]3)c2C)no1 | 22µM* | ? | 2% | 0%
CCc1ccc(-c2nc(NC(=O)c3ccc(OCC(=O)Nc4ccc(F)cc4)c(OC)c3)sc2C)cc1 | -5% | -5% | 6.3µM* | 0%
SMILES | VP16 counter | RORg inh | NPSR antag | B2AR arrestin
CCC1=NN2C(=N)/C(=C\c3cccn3-c3cccc(Cl)c3)C(=O)N=C2S1 | 7% | 11µM* | -35% | 0%
CCOC(=O)COc1ccc2ccccc2c1/C=C/[N+](=O)[O-] | 6.3µM* | 13µM* | ? | -1%
CCOc1ccc2nc(C)cc(Nc3cccc([N+](=O)[O-])c3)c2c1 | ? | ? | 0% | 0%
CN(c1ccccc1)S(=O)(=O)c1cccc(NC(=O)c2ccc(Cl)c([N+](=O)[O-])c2)c1 | · | · | · | -1%
O=C(Nc1ccc(Br)cc1F)c1ccc2c(c1)OCCO2 | ? | 7.9µM* | · | -1%
Cc1ccc(S(=O)(=O)N(C)C)cc1NC(=S)NC(=O)C12CC3CC(CC(C3)C1)C2 | 7.1µM* | 7.1µM* | -55% | -1%
Cn1c(=O)c2nc(NCc3ccccc3)cnc2n(C)c1=O | 4% | 21% | 7%[46.1 µM] | 0%
Cc1ccccc1NC(=S)NC(=O)/C=C/c1ccco1 | 13µM* | ? | · | -1%
CC(C)(C)C(=O)Nc1cc2nn(-c3ccccc3)nc2cc1Cl | 3.5µM* | 0.63µM* | -22%[46.1 µM] | 0%
Cc1ccccc1CNC(=O)C(=O)NCC1OCCCN1S(=O)(=O)c1cccs1 (stereo not given) | 4% | 9% | · | 0%

Screens: PubChem, National Center for Advancing Translational Sciences (NCATS)
